Assay outcomes (PubChem)
HCV inh: HCV inhibition; 340,000 compounds, 3.4% hits; Huh7.5.1 HCVcc-Cre infection, luciferase reporter, 44 h; Potency, µM (series often up to 41.8 µM), without a hit: at the top dose activity change, negative = inhibition, usual class: inhibitors; active means well fitted inhibition curve with a large enough effect; inconclusive means small, poorly fitted or top-dose-only effect, or another doubt; inactive means no such curve, though single readings can be large or run the other way; further: potency means the concentration at half of the fitted maximal effect
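Luciferase read-out (15 sec integration) after a 15 min room-temperature substrate step quantifies HCVcc-Cre infection. Cells, 1,000 per well, had compound added 4 h post-plating, then virus at ~0.5 moi, and were cultured 44 h.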
HCMV antiviral: inhibitors of human cytomegalovirus | HFF cells, HCMV-luciferase reporter, 72 h; hits give low values | activity change, negative = inhibition, % at 57.5 µM | 410,000 compounds, 4.5% hits | AID 1259415; in the data active means activity change below about -60%; inconclusive means no clear call, values can overlap the other calls; inactive means above about -39%
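Cell-based, HFFs, 1000 cells/well, 16 h 37C; cpds in DMSO + HCMV-luc, MOI 1 PFU/cell; 72 h 37C; OneGlo luminescence after 5 min RT; norm. to buffer vs Salinomycin 10uM.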
VACV Venus inh: inhibitors of vaccinia virus (Venus reporter) | AID 720580 | 330,000 compounds, 0.46% hits | Vaccinia virus Venus reporter expression, fluorescence | Potency, µM (titrated, usually from 36.5 µM), inactives show at the highest dose activity change, negative = inhibition, most hits filed as inhibitors; calls by dose curve; tested in A549 cells; further: potency means the concentration at half of the fitted maximal effect; nearly all actives have a fitted effect of over 30% in size
FMDV inh: antivirals against foot and mouth disease virus; 410,000 compounds, 1.2% hits; AID 1159524; Potency, µM (doses to about 57.9 µM), for inactives: at the top dose activity change, negative = inhibition, most hits filed as inhibitors; FMDV antiviral cell-based qHTS; calls by dose curve; tested in HEK293T cells; further: read-out not given here; potency means the concentration at half of the fitted maximal effect; nearly all actives have a fitted effect of over 45% in size
Vaccinia mCherry: vaccinia inhibition (mCherry reporter). 310,000 compounds, 0.63% hits. Vaccinia virus mCherry reporter infection, fluorescence. Potency, µM (top dose mostly 36.5 µM), for inactives: at the top dose activity change, negative = inhibition, actives largely listed as inhibitors. AID 720579; calls by dose curve; tested in A549 cells; further: potency means the concentration at half of the fitted maximal effect; nearly all actives have a fitted effect of over 35% in size
* = called active by the depositor; i = inactive; ? = inconclusive; nt = not tested or not shown; + = active, no number; ! = not active in a repeat; [ ] = remark or other dose. Hits are enriched below; roughly 7.3% of the tested compounds scored in any of these assays. On the % scale 0 is the no-effect control and ±100 the full control effect.

SMILES | HCV inh | HCMV antiviral | VACV Venus inh | FMDV inh | Vaccinia mCherry
O=C(CSc1nc(-c2ccco2)cc(C(F)(F)F)n1)Nc1ccc(C(=O)N2CCOCC2)cc1 | 10µM* | -8 | -23% | -23% | nt
CC1OC(COCc2ccccc2)Cc2[nH][nH]c(=O)c21 (centres undefined) | nt | 88 | -2% | 22% | -7%
COCCCN1C(=O)C(CC(=O)NCc2cccs2)CC(C(=O)N2CCCCCC2)=C1C (centres undefined) | nt | 13 | nt | nt | nt
COc1ccccc1NC(=O)C1CC(C)OC1=O (centres undefined) | 6% | 9 | 11% | 8% | -1%
O=C(NCc1ccc(F)cc1)c1cc2n(n1)CCCN(Cc1ccc(F)cc1)C2=O | nt | -7 | 0% | -17% | -6%
O=Cc1c(Cl)nc2ccccn12 | 9% | -35 | -9% | -13% | -7%
COc1ccccc1CNC(=O)COC(=O)/C=C/c1ccc2ccccc2n1 | 11% | -62* | nt | 23% | nt
O=C(C(=O)N1CCOCC1)c1cn(CCCOc2ccccc2)c2ccccc12 | -2% | 57 | -9% | 9% | -14%
CCC(=O)Nc1ccc2c(c1)Cc1cc([N+](=O)[O-])ccc1-2 | -21% | -86* | -4% | 35% | i
OC1c2cc(Br)ccc2N=C2CCCN21 (centres undefined) | ? | -100* | nt | ? | nt
CCOCCCNC(=O)C1CCN(c2cc(C)nc3c(-c4ccc(OC)c(OC)c4)c(C)nn23)CC1 | 11µM* | -6 | nt | 74% | nt
Cc1cc(C(=O)N/N=C/c2ccc(Cl)c([N+](=O)[O-])c2)c(C)n1-c1ccc(F)cc1 | ? | -93* | -26% | -32% | ?
CN(C)c1ccc(-[n+]2c(-c3ccccc3)cc(-c3ccccc3)cc2-c2ccccc2)cc1 | 7.1µM* | -99* | ? | 32µM* | -20%
O=C(NCc1cc(C(F)(F)F)ccc1Cl)c1cccc2c1C(=O)c1ccc(N3CCCCC3)cc1S2(=O)=O | 23% | -4 | 2% | -8% | -7%
Nc1ncnc2c1c(I)cn2C1OC(CO)C(O)C1O (centres undefined) | nt | nt | ? | -11% | 16µM*!
Cc1ccc(C(=O)Nc2ccc(Br)c(C(F)(F)F)c2)cc1 | 11µM* | 25 | nt | -15% | nt
Cc1cccc(CNC(=O)c2sc(=O)n(Cc3ccc(S(C)(=O)=O)cc3)c2C)c1 | nt | -69* | -4% | -28% | -5%
COc1ccc(C2(C(=O)c3ccccc3)C(=O)c3ccccc3C2=O)cc1 | 3.5µM* | nt | nt | 5% | nt
OC(C[n+]1c(Cl)ccc2ccccc21)c1ccccc1 (centres undefined) | nt | nt | -8% | nt | -9%
O=C(NCc1ccc2c(c1)OCO2)C(=O)NCC1OCCN1S(=O)(=O)c1ccccc1 (centres undefined) | 14% | 0 | -15% | -3% | -17%
COc1ccc2[nH]cc(C(=O)CN(C)C)c2c1 | 1% | 39 | 8% | -17% | -1%
O=C(Nc1ccc(N2CCCC2)c(Cl)c1)c1ccc2c(c1)OCCO2 | ? | -4 | -8% | -24% | -19%
Cc1ccc2nc(-c3ccncc3)c(NC3CCCCC3)n2c1 | ? | -10 | -2% | -29% | -13%
CCN(CCO)C(=O)c1ccc2nc(Cc3cccc(Cl)c3)oc2c1 | -2% | 36 | -2% | 22% | ?
COc1ccc(S(=O)(=O)NC(CC(C)C)C(=O)NC(C)c2cccs2)cc1 (centres undefined) | 4% | -35 | nt | -6% | nt
SMILES | HCV inh | HCMV antiviral | VACV Venus inh | FMDV inh | Vaccinia mCherry
CCN(CC)c1ccc(/C=C/c2cccc[n+]2C)c(OC)c1 | 0.89µM* | -97* | i | ? | 98%
COc1ccc(NC(=O)c2ccc(-c3ccc([N+](=O)[O-])cc3)o2)cc1 | -15% | -61* | 10% | -15% | -12%
CC1CCCC(NC(=O)NC(=O)CCl)C1C (centres undefined) | ? | -29 | nt | 20µM* | nt
CC12CC(NC(=O)N1c1cccc(C(=O)NCc3ccc4c(c3)OCO4)c1)c1cc(Cl)ccc1O2 (centres undefined) | 25µM* | -4 | ? | ? | ?
COc1ccc(-c2nc(C(=O)Nc3cccc(C(C)=O)c3)nn2-c2ccccc2Cl)cc1 | nt | -3 | 1% | -26% | -10%
CC(=O)c1c(C)oc2ccc(N(C(C)=O)S(=O)(=O)c3ccc(F)cc3C)cc12 | ? | 2 | -7% | ? | i
Cc1ccccc1NC(=O)COC(=O)c1ccc(S(C)(=O)=O)c([N+](=O)[O-])c1 | ? | -93* | -26% | 32µM* | -1%
CCC(C)N1C(=O)/C(=C/c2ccc3c(c2)CCN3CCCCl)C(=O)NC1=S (centres undefined) | 4% | 15 | 15% | 32µM* | -4%
COC(=O)c1ccccc1NC(=O)C1=C(C)C(=O)OC12CCC(C)CC2 (centres undefined) | nt | -30 | -5% | -10% | -6%
Fc1cccc(-n2ncc(-c3nnnn3-c3ccccc3)c2C(F)(F)F)c1 | ? | -24 | nt | -20% | nt
CN1CCN(S(=O)(=O)c2cccc(C(=O)Nc3ccccc3N3CCCC3)c2)CC1 | -3% | 1 | -4% | -2% | -18%
CC(C)NC(=O)C1CCN(C2CCN(C(=O)Cc3ccc4c(c3)OCO4)CC2)CC1 | 0% | -11 | -10% | 1% | -2%
COc1cccc(OC)c1NC(=O)Cc1nn(C)c(=O)c2ccccc12 | 7% | 9 | nt | -14% | nt
Cc1ccc2c(c1)Cc1c(C(=O)NN3CCCCC3)nn(-c3ccc(Cl)cc3Cl)c1-2 | nt | nt | nt | 0% | nt
Cc1cc(-c2nnc3sc(C4CCCCC4)nn23)n[nH]1 | 15% | -25 | nt | -4% | nt
O=[N+]([O-])c1cccc2nc3ccccc3c(NCCCn3ccnc3[N+](=O)[O-])c12 | ? | -97* | 1.4µM* | 14µM* | 2.8µM*
COc1ccc(-n2c(=O)c3c4c(sc3n(CC(=O)NCc3ccco3)c2=O)CCC4)c(OC)c1 | 13µM* | nt | nt | 3% | nt
CC(=O)c1c(O)cc(O)cc1CC(=O)O | 0.89µM* | -10 | -5% | -16% | 5%
CCC(=O)N1N=C(c2cccs2)CC1c1ccc(OC)cc1 (centres undefined) | ? | 91 | nt | 23% | nt
O=S1(=O)N(Cc2ccccc2F)CCCN1Cc1c(F)cccc1Cl | -8% | ? | -10% | 38% | -3%
COc1ccc(-c2cc(C(F)(F)F)nc(SCCC(=O)Nc3cc(C)ccc3O)n2)cc1 | nt | ? | -18% | ? | -26%
COc1ccc(Cl)cc1NC(=O)NC1CCCCC1 | ? | -16 | -5% | 37% | -12%
O=C(NCCc1nnc2n1CCN(CC1CC=CCC1)CC2)c1ccc(F)cc1 (centres undefined) | nt | nt | -14% | -12% | i
